The whole screen tested about 71,000 compounds, of which about 65 (0.09%) were called active. Shown is part of a subset that was picked to be rich in actives. Entries that show only a call come without a potency. A number with no mark means an inactive call. Calls follow the shape of the dose curve; as a rule, active = well fitted curve in the direction sought with a large enough effect; inconclusive = small, poorly fitted or top-dose-only effect; inactive = flat fitted curve, though single readings scatter.
Potency is read from the fitted curve at half-maximal effect.

Beta-lactamase (Escherichia coli (strain K12)), sequence (P00811 whole entry, looked up): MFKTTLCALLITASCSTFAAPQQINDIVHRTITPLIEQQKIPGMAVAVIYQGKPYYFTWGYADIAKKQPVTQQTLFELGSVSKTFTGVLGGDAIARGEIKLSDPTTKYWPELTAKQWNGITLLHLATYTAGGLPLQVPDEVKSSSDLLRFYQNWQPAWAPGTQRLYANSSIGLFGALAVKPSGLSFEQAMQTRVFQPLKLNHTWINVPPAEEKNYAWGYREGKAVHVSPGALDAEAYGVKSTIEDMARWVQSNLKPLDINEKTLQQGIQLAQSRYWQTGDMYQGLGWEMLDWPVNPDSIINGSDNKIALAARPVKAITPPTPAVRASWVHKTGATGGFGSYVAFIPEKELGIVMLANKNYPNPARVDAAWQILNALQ

The assay concerns the target Beta-lactamase (Escherichia coli (strain K12)) (UniProt P00811). Nature of the assay: Promiscuous and Specific Inhibitors of AmpC Beta-Lactamase (assay with detergent). Conditions: purified AmpC, nitrocefin hydrolysis with detergent; series mostly up to 28.7 µM. The protocol: NIH Molecular Libraries Screening Centers Network [MLSCN]
NIH Chemical Genomics Center [NCGC]
PI Name: Shoichet, Brian K.
This aggregation profiling approach exploits the sensitivity of aggregate formation to detergent. Inhibition of b-lactamase is measured in the presence and absence of 0.01% Triton X-100. This particular assay had the prescence of 0.01% Triton X-100. See Pubchem assay "Promiscuous and Specific Inhibitors of AmpC Beta-Lactamase (assay without detergent)" for related screen. Compounds that inhibit only in the absence of detergent are considered likely promiscuous aggregators.
A screen of 1,030 compounds was performed in Brian Shoichet's lab in 96-well format. AmpC activity was measured by following the absorbance at 480 nm. Nitrocefin is a chromogenic substrate: while nitrocefin is yellow (lmax 390 nm), the product of its hydrolysis is red (lmax 486 nm, 17,000 M-1). AmpC beta lactamase was provided by Brian Shoichet and Brian Feng, UCSF.
NCGC Assay Protocol Summary:
20 mM phosphate buffer, pH 7.0
Triton X-100: No Detergent screen: 0.0001%, Detergent screen: 0.01%.
Buffer in columns 3 and 4 as negative control (no enzyme).
5.3 nM AmpC in columns 1, 2, 5-48. Titration of UCSF compound 9 control (from 10 mM, then 1:2) pin-transferred to column 2. Column 1 is neutral (100% activity).
Six uL of reagents were dispensed to 1536-well Greiner black clear bottom plates. Compounds and controls (23 nL) were transferred via Kalypsys PinTool. The plates were incubated for 15 min at room temperature, and then 2 uL of 800 uM solution of nitrocefin was added to start the reaction. The plates were immediately transferred to and read every 20 seconds for 4 min on ViewLux (Perkin-Elmer) High-throughput CCD imager using 480 nm absorbance protocol. During dispense, reagent bottles were kept submerged into 4 deg C water bath.
Keywords: NIH Roadmap, MLSCN, MLI, MLSMR, qHTS, NCGC, AmpC Beta-Lactamase, Aggregation
As for `CCOc1ccc2nc(NCCNS(=O)(=O)c3ccccc3)c(C#N)cc2c1`, the activity change, negative = inhibition entry is “inactive”.
On the same count and under the same terms, to `CCOC(=O)CSc1nnc(CNc2nc(-c3ccccc3)cs2)n1C` belongs “inactive”; to `COC(=O)c1ccc(S(=O)(=O)c2ccc(C(=O)OC)s2)s1`, “inactive”; to `N#C/C(=C\c1ccc(O)c(O)c1)C(=O)NCc1ccccc1`, “inactive”.
For the compound `NCC[Se][Se]CCN`, the activity change, negative = inhibition is -3% [at 5.75 µM].
On the same count and under the same terms, to `CC(C)(C)n1nnnc1C(c1ccc2ncccc2c1)N1CCSCC1` (stereo not drawn) belongs “inactive”; to `O=C(Nc1ccccc1)N(Cc1cccnc1)Cc1ccco1`, “inactive”; to `CCCNC(=O)C1CC(=O)N(c2ccc(OCC(=O)Nc3cccc(C)c3C)cc2)C1` (stereo not drawn), “inactive”.
`O=C(O)CSCNC(=O)CC12CC3CC(CC(C3)C1)C2`: the activity change, negative = inhibition entry was “inactive”.
On the same count and under the same terms, to `CC(C)(O)[C@H]1[C@H]2OC(=O)[C@@H]1[C@]1(O)C[C@H]3O[C@]34C(=O)O[C@H]2[C@]14C` belongs “inactive”; to `CCNS(=O)(=O)c1ccc(NC(=O)Nc2cccc(C(F)(F)F)c2)cc1`, “inactive”; to `O=C(NC12CC3CC(CC(C3)C1)C2)N1CCCC(CO)C1` (stereo not drawn), “inactive”.
Still for that read-out and setting: under `CC(=O)Oc1ccc(C(=O)Nc2nccs2)cc1` stands “inactive”; under `Cc1cccc(N2CCN(C(c3ccccc3)c3nnnn3CC3CCCO3)CC2)c1C` (stereo not drawn), “inactive”.
Same read-out and setting: under `CCOc1c(N2CCCCC2)c(=O)c1=O` stands “inactive”.
For `CCOC(=O)c1ccc(N2C(=O)CC(N3CC(C)OC(C)C3)C2=O)cc1` (stereo not drawn), the activity change, negative = inhibition entry was “inactive”.
For `Cc1ccc(-n2nc(-c3ccco3)cc2C(=O)NCc2cccnc2)cc1`, the activity change, negative = inhibition result was “inactive”.
Still for that read-out and setting: under `CCS(=O)(=O)N1CCCC(C(=O)NCCCN(C)Cc2ccccc2)C1` (stereo not drawn) stands “inactive”; under `CC(=O)/C(C)=N\O`, “inactive”; under `O=C(Cn1ccc(=O)[nH]c1=O)Nc1ccc(C(=O)O)c(O)c1`, -5.4% [at 5.75 µM].
The same measure, in the same setting: under `O=C(NCC1CCCO1)C(C(=O)c1ccccc1)n1cc(Cl)ccc1=O` (stereo not drawn) stands “inactive”.
On the same count and under the same terms, to `O=C(CN(CC1CCCO1)C(=O)CNS(=O)(=O)c1ccccc1)NCc1ccccc1` (stereo not drawn) belongs “inactive”.
For `COc1ccc2oc(=O)c(C(=O)O)cc2c1`, the activity change, negative = inhibition entry is “inactive”.
The same measure, in the same setting: to `CC1=CC(=O)C2=C(C)C[C@H](O)[C@@H]3[C@@H](OC(=O)[C@H]3C)[C@H]12` belongs “inactive”; to `O=C(c1cccs1)N1CCCC(c2nc(-c3ccc(F)cc3)no2)C1` (stereo not drawn), “inactive”; to `CS(=O)(=O)NCc1ccc(C(=O)NCc2ccccc2)cc1`, “inactive”.
In the case of `COc1cc(C[C@H](C)N)c(OC)cc1I`, the activity change, negative = inhibition result was “inactive”.
In the case of `O/N=C1\CC2(Cc3nonc31)OCCO2`, the activity change, negative = inhibition result is “inactive”.
On the same count and under the same terms, to `CCOc1cc(C(=O)N2CCc3cc(OC)c(OC)cc3C2)ccc1OC(F)F` belongs “inactive”; to `C=CCOc1ccc(C2/C(=C(\O)c3c(C)[nH]c(C(=O)OC)c3C)C(=O)C(=O)N2CCN(C)C)cc1` (stereo not drawn), “inactive”; to `Cc1cccc2cc(CN(Cc3nnnn3Cc3ccccc3)C3CCCC3)c(=O)[nH]c12`, “inactive”.
Same read-out and setting: under `O=C(Nc1ccccc1)N[C@H]1C[C@H](C(=O)O)Nc2cc(Cl)cc(Cl)c21` stands “inactive”.
Still for that read-out and setting: to `Cc1ccc(S(=O)(=O)N2CCC(C(=O)N[C@@H](C)C(=O)NCc3ccccc3)CC2)cc1` belongs “inactive”; to `CO[C@@H]1/C=C\O[C@]2(C)Oc3c(C)c(O)c4c(O)c(c(CN(C)C)c(O)c4c3C2=O)NC(=O)/C(C)=C\C=C[C@@H](C)[C@@H](O)[C@H](C)[C@@H](O)[C@H](C)[C@H](OC(C)=O)[C@@H]1C`, -4.9% [at 5.75 µM].
With `COc1ccc2[nH]cc(CCNc3cc(-c4ccccc4CN(C)C)ncn3)c2c1`, the activity change, negative = inhibition result is “inactive”.
Same read-out and setting: to `CCCn1c(-c2ccc(F)cc2)nc2c(NC3CCN(Cc4ccccc4)C3)nc(C)nc21` (stereo not drawn) belongs “inactive”.
Consider `Cc1ccc(N2C(=O)c3oc4ccccc4c(=O)c3C2c2cccnc2)nc1` (stereo not drawn), for which the activity change, negative = inhibition entry is “inactive”.
Same read-out and setting: to `NC(=O)c1ccc(OC[C@H](O)CN2CC=C(c3ccc(F)cc3)CC2)cc1` belongs “inactive”.
`COc1cccc(-n2c(SCC(=O)NC3CCCCC3)nc3n[nH]c(C)c3c2=N)c1`: the activity change, negative = inhibition entry was “inactive”.
Same read-out and setting: to `C=C(C)COc1ccc(-c2n[nH]c(C)c2-c2ccccc2OC)c(O)c1` belongs “inactive”; to `CCc1nnc(NC(=O)c2ccc(S(=O)(=O)NC3CCCCC3)cc2)s1`, “inactive”; to `NC(=S)c1ccc(C(N)=S)o1`, “inactive”.
Consider `O=C(NCc1ccccn1)c1cc2ccccc2oc1=O`, for which the activity change, negative = inhibition entry was “inactive”.
For the compound `N#Cc1ccccc1-c1ccc2ncnc(NCc3cccnc3)c2c1`, the activity change, negative = inhibition entry is “inactive”.
Same read-out and setting: under `Cc1ccc(Oc2ccc(N)cc2)cc1` stands “inactive”.
For `CC(C)(O/N=C(\C(=O)N[C@@H]1C(=O)N2C(C(=O)[O-])=C(C[n+]3ccccc3)CS[C@@H]12)c1csc(N)n1)C(=O)O`, the Potency is 3.98 µM (active).
Regarding `Cn1c(=O)c(-c2ccccc2)nc2cnc(N3CCNCC3)nc21`, the activity change, negative = inhibition result was “inactive”.
On the same count and under the same terms, to `O=C1N(Cc2ccc3c(c2)OCO3)c2ccccc2C1(O)c1c[nH]c2ccccc12` (stereo not drawn) belongs “inactive”.
